Records with an inconclusive call do not appear. Calls of active or inactive are those of the source. Rule for the calls, unless noted: active = hit-call score of the fitted dose curve at least 0.9, where 1 is the maximum; inconclusive = response in the unintended direction; inactive = score below 0.9.
Assays:
[1] = Tanguay_ZF_120hpf_JAW_legacy: (Legacy) Oregon State University Tanguay Lab 120 Hour Post-fertilization zebrafish Assay for Jaw Malformation (AID 2283638);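 for AC50: active means more embryos with jaw malformation than DMSO controls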
Procedure, shortened: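 Steps: dechorionate 4 hpf embryos (pronase); plate 1/well at 6 hpf; add test chemical, 0.64% DMSO final; seal, cover, hold at 28C statically to 120 hpf; score jaw defect presence/absence microscopically. Dead embryos not scored.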

[2] = Tanguay_ZF_120hpf_OTIC_legacy: (Legacy) Oregon State University Tanguay Lab 120 Hour Post-fertilization zebrafish Assay for Otic Vesicle Malformation (AID 2283639)
Procedure, shortened: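 Wild-type zebrafish larvae, whole-embryo exposure from early stage to 120 hpf at 28C. Binary brightfield scoring of otic vesicle morphology, fitted in the positive direction against the DMSO baseline.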

[3] = Tanguay_ZF_120hpf_PE_legacy: (Legacy) Oregon State University Tanguay Lab 120 Hour Post-fertilization zebrafish Assay for Pericardial Edema (AID 2283640);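 for AC50: potency for increased incidence of pericardial edema versus DMSO baseline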
Procedure, shortened: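 Embryos from wild-type 5D adults were staged, then dosed in 0.64% DMSO. They were kept sealed in the dark at 28C until 120 hpf. Pericardial edema was then recorded as present or absent.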

[4] = Tanguay_ZF_120hpf_SOMI_legacy: (Legacy) Oregon State University Tanguay Lab 120 Hour Post-fertilization zebrafish Assay for Somite Malformation (AID 2283647)
Procedure, shortened: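 Read-out: presence or absence of somite malformation in 120 hpf larvae, gain-of-signal relative to DMSO baseline. Embryos lacked chorion (pronase, 4 hpf) and were exposed statically from 6 hpf at 28C; dead larvae not scored.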

[5] = Tanguay_ZF_120hpf_PFIN_legacy: (Legacy) Oregon State University Tanguay Lab 120 Hour Post-fertilization zebrafish Assay for Pectoral Fin Malformation (AID 2283648);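 note: each larva judged yes or no for fin defect by brightfield with dead larvae skipped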
Procedure, shortened: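 Pectoral fin malformation was recorded as a binary endpoint at 120 hpf in wild-type Tropical 5D larvae, which had been dechorionated and exposed statically from 6 hpf at 28C in 0.64% DMSO. Dead embryos were excluded.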

[6] = Tanguay_ZF_120hpf_CFIN_legacy: (Legacy) Oregon State University Tanguay Lab 120 Hour Post-fertilization zebrafish Assay for Caudal Fin Malformation (AID 2283649)
Procedure, shortened: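 Binary presence or absence of caudal fin malformation at 120 hpf, read by brightfield microscopy, with DMSO as baseline. Larvae came from 5D wild-type embryos exposed statically from 6 hpf at 28C after pronase dechorionation.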

[7] = Tanguay_ZF_120hpf_PIG_legacy: (Legacy) Oregon State University Tanguay Lab 120 Hour Post-fertilization zebrafish Assay for Pigmentation Malformation (AID 2283650)
Procedure, shortened: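 Pigment malformation recorded as a binary call at 120 hpf in zebrafish (Tropical 5D) exposed singly from 6 hpf after pronase dechorionation. Static, sealed, 28C exposure, 0.64% DMSO; mortality excludes scoring; positive-direction fit against DMSO.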

[8] = Tanguay_ZF_120hpf_CIRC_legacy: (Legacy) Oregon State University Tanguay Lab 120 Hour Post-fertilization zebrafish Assay for Circulatory Malformation (AID 2283651)
Procedure, shortened: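 Binary circulatory-malformation call at 120 hpf via brightfield imaging, relative to DMSO controls. Embryos (5D strain, chorion removed) received static, light-shielded exposure at 28C.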

[9] = Tanguay_ZF_120hpf_BRAI_legacy: (Legacy) Oregon State University Tanguay Lab 120 Hour Post-fertilization zebrafish Assay for Brain Malformation (AID 2283641)
Procedure, shortened: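 Wild-type 5D larvae, static waterborne exposure to 120 hpf, 28C, 0.64% v/v DMSO. Brightfield scoring of brain defects, binary; dead embryos excluded. Positive ctrl 5uM trimethyltin chloride.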

[10] = read-out: kallikrein-3 (KLK3), KLK3 (gene 354); assay: LTEA_HepaRG_KLK3: Life Technologies and Expression Analysis (LTEA) Assay for kallikrein-3 (KLK3) using HepaRG (AID 2283652; active = hit-call score of the fitted dose curve at least 0.9, where 1 is the maximum; inactive = score below 0.9); conditions: mRNA level, 48 h; actives raise or lower the signal
Procedure, shortened: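 KLK3 transcript levels were measured by TaqMan qRT-PCR with normalisation to three housekeeping genes. HepaRG cultures received chemicals for 48 h at up to 100 uM (half-log, 8 points, 0.5% DMSO vehicle), fitted in both directions against DMSO.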

Measured: AC50

CCOP(=S)(OCC)OC(Cl)C(Cl)(Cl)Cl (stereo unspecified)
not listed: [8] | [9] | [10]
inactive: all other assays above

C[N+]1(C)CCCCC1
not listed: [9] | [10]
inactive: all other assays above

CSc1nnc(C(C)(C)C)c(=O)n1N
not listed: [7] | [10]
inactive: all other assays above

COP(=O)(OC)OC(Br)C(Cl)(Cl)Br (stereo unspecified)
not listed: [6] | [7] | [10]
inactive: all other assays above

O=[N+]([O-])c1cc(C(F)(F)F)c(Cl)c([N+](=O)[O-])c1Nc1ncc(C(F)(F)F)cc1Cl
not listed: [4] | [10]
inactive: all other assays above

CC1=NNC(=O)N(/N=C/c2cccnc2)C1
not listed: [7] | [10]
inactive: all other assays above

Nc1c(Cl)cc([N+](=O)[O-])cc1Cl
active: [1] 31.4 µM | [2] 36.4 µM | [3] 43.1 µM | [5] 42.1 µM | [6] 39.1 µM | [7] 10.8 µM
inactive: [4] | [8]

CNC(=O)ON=C(C)SC
active: [1] 39.5 µM
not listed: [4] | [10]
inactive: all other assays above

CCCCOC(=O)c1ccccc1C(=O)O
not listed: [9] | [10]
inactive: all other assays above

CCOP(=S)(Oc1cnc(C(C)(C)C)nc1)OC(C)C (stereo unspecified)
not listed: [6]
inactive: all other assays above

C[Si](Cn1cncn1)(c1ccc(F)cc1)c1ccc(F)cc1
active: [1] 13.4 µM | [2] 12.7 µM | [3] 9.78 µM | [4] 47.7 µM | [5] 20.9 µM | [6] 36 µM
inactive: [7] | [8]

CCCSP(=O)(OCC)Oc1ccc(Br)cc1Cl (stereo unspecified)
not listed: [8] | [10]
inactive: all other assays above

COP(=O)(OC)SCn1c(=O)oc2cc(Cl)cnc21
active: [1] 15.9 µM | [3] 11.2 µM
not listed: [10]
inactive: all other assays above

CCC(=NOC/C=C/Cl)C1=C(O)CC(C2CCOCC2)CC1=O (stereo unspecified)
not listed: [9] | [10]
inactive: all other assays above

CC(COc1ccc(Oc2ccccc2)cc1)Oc1ccccn1 (stereo unspecified)
not listed: [8]
inactive: all other assays above

Cc1cc(C2CC2)nc(Nc2ccccc2)n1
not listed: [4] | [7] | [10]
inactive: all other assays above

CCC(CC)Nc1c([N+](=O)[O-])cc(C)c(C)c1[N+](=O)[O-]
not listed: [9] | [10]
inactive: all other assays above

COc1cc(OC)nc(Sc2cccc(Cl)c2C(=O)O)n1
not listed: [4] | [10]
inactive: all other assays above

CCOC(=O)CC(SP(=O)(OC)OC)C(=O)OCC (stereo unspecified)
not listed: [10]
inactive: all other assays above

CNC(=O)ON=C(SC)C(=O)N(C)C
not listed: [8] | [9] | [10]
inactive: all other assays above

CCC(=O)Nc1ccc(Cl)c(Cl)c1
not listed: [10]
inactive: all other assays above

CCOP(=S)(OCC)SCCSCC
not listed: [4] | [7] | [10]
inactive: all other assays above

O=c1ccc(=O)[nH][nH]1
not listed: [8] | [9] | [10]
inactive: all other assays above

CSC1=N[C@@](C)(c2ccccc2)C(=O)N1Nc1ccccc1
active: [3] 2.63 µM
not listed: [10]
inactive: all other assays above

CC(Oc1cccc(Cl)c1)C(=O)O (stereo unspecified)
not listed: [10]
inactive: all other assays above

C#CCC1=C(C)C(OC(=O)C2C(C=C(C)C)C2(C)C)CC1=O (stereo unspecified)
not listed: [9] | [10]
inactive: all other assays above

COP(=O)(OC)C(O)C(Cl)(Cl)Cl (stereo unspecified)
not listed: [10]
inactive: all other assays above

CN(C)NC(=O)CCC(=O)O
not listed: [8] | [9] | [10]
inactive: all other assays above

CCOP(=O)(OCC)Oc1cc(C)nc(C(C)C)n1
not listed: [10]
inactive: all other assays above

C=C(C)[C@H]1Cc2c(ccc3c2O[C@@H]2COc4cc(OC)c(OC)cc4[C@@H]2C3=O)O1
not listed: [9] | [10]
inactive: all other assays above

CC[C@H](C)[C@H]1O[C@]2(C=C[C@@H]1C)C[C@@H]1C[C@@H](C/C=C(\C)[C@@H](O[C@H]3C[C@H](OC)[C@@H](O[C@H]4C[C@H](OC)[C@@H](NC)[C@H](C)O4)[C@H](C)O3)[C@@H](C)/C=C/C=C3\CO[C@@H]4[C@H](O)C(C)=C[C@@H](C(=O)O1)[C@]34O)O2
not listed: [4] | [6] | [7]
inactive: all other assays above

CCCOCC(=Nc1ccc(Cl)cc1C(F)(F)F)n1ccnc1
not listed: [8] | [10]
inactive: all other assays above

Cc1ccn2nc(S(=O)(=O)Nc3c(F)cccc3F)nc2n1
not listed: [10]
inactive: all other assays above

CC(C)[C@H](C(=O)O[C@H](C#N)c1cccc(Oc2ccccc2)c1)c1ccc(Cl)cc1
active: [1] 5.13 µM | [3] 5.21 µM | [4] 1.15 µM | [5] 1.17 µM
inactive: [2] | [6] | [7] | [8]

CCOP(=O)(NC(C)C)Oc1ccc(SC)c(C)c1 (stereo unspecified)
active: [1] 21.6 µM | [3] 25.6 µM | [5] 16.9 µM
not listed: [9] | [10]
inactive: all other assays above

CNC(=O)Oc1cccc2c1OC(C)(C)O2
not listed: [8] | [9]
inactive: all other assays above

CN(C)[C@@H]1C(=O)C(C(N)=O)=C(O)[C@@]2(O)C(=O)C3=C(O)c4c(O)cccc4[C@@](C)(O)[C@H]3[C@H](O)[C@@H]12
not listed: [7] | [9] | [10]
inactive: all other assays above

CCNc1nc(Cl)nc(NC(C)(C)C#N)n1
inactive: [3] | [5] | [6] | [7] | [8]

CCc1cccc(CC)c1N(COC)C(=O)CCl
not listed: [6] | [9] | [10]
inactive: all other assays above

CON=C(C(=O)OC)c1ccccc1CON=C(C)c1cccc(C(F)(F)F)c1
active: [1] 5.3 µM | [3] 8.26 µM
not listed: [9] | [10]
inactive: all other assays above

CCCCOC(=O)[C@@H](C)Oc1ccc(Oc2ccc(C#N)cc2F)cc1
inactive: [1] | [3] | [6] | [7]

C#CC(C)(C)NC(=O)c1cc(Cl)cc(Cl)c1
not listed: [5] | [9] | [10]
inactive: all other assays above

CN(C)C(=O)Nc1cccc(C(F)(F)F)c1
not listed: [9] | [10]
inactive: all other assays above

COP(=O)(NC(C)=O)SC (stereo unspecified)
not listed: [9] | [10]
inactive: all other assays above

O=C(O)c1cc(Oc2ccc(C(F)(F)F)cc2Cl)ccc1[N+](=O)[O-]
not listed: [4] | [9] | [10]
inactive: all other assays above

CC(C1CC1)C(O)(Cn1cncn1)c1ccc(Cl)cc1 (stereo unspecified)
inactive: [6] | [7] | [8]
active: [1] 24.7 µM | [3] 15.1 µM | [9] 22.6 µM | [5] 25.9 µM

CCOP(=S)(OCC)Oc1ccc([N+](=O)[O-])cc1
inactive: [1] | [2] | [3] | [4] | [6]

CCOP(=S)(OCC)Oc1ccc2c(C)c(Cl)c(=O)oc2c1
not listed: [2] | [9]
inactive: all other assays above

Reference: PubChem BioAssay (EPA / NIEHS)
